Measurements as given in publication PMC5540273 (PLoS ONE, 2017).

test system: KIT; conditions: concentration: 1 μM,replicates: in singlicate; n = 1
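Also: KINOMEscan kinase panel screen.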

Compound | %Inh
O=C(NCC1CC1)c1ccc(-c2cc(C(=O)NC3CC3)ccc2F)cc1 [GW810445] | 0%
CCN1CCN(CCCC(=O)Nc2n[nH]c3nc(-c4ccc(O)cc4)c(Br)cc23)CC1 [SB-731579] | 31%
Cc1nnc(-c2ccc3occ(-c4ccc(S(C)=O)cc4)c3n2)o1 (stereo not drawn) | 0%
CC(C)S(=O)(=O)N1CCN(Cc2ccc3c(c2)nc(NC(=O)c2ccsc2)n3C[C@H](O)c2ccccc2)CC1 [GW635815] | 87%
Cn1ccc2ncnc(Oc3ccc(NC(=O)Nc4cccc(C(F)(F)F)c4)c(Cl)c3)c21 | 100%
Cn1ccc2ncnc(Oc3ccc(NC(=O)Nc4ccnc(C(F)(F)F)c4)c(Cl)c3)c21 | 99.8%
Cc1cccc2c(-c3ccncc3)c(-c3ccc(F)cc3)nn12.Cl [GW461487] | 4%
Cc1ccc2c(-c3ccnc(Nc4ccc(C(F)(F)F)cc4)n3)cnn2n1 [GW819776] | 78%
Cc1n[nH]c2cc(Nc3ccnc(Nc4cccc(CN5CCOCC5)c4)n3)ccc12 [GW682569] | 97.7%
CCn1c(-c2nonc2N)nc2cncc(Br)c21 [SB-738004] | 32%
CN1CCN(CCCNc2nccc(-c3c(-c4ccc(F)cc4)nn4cc(C(N)=O)ccc34)n2)CC1 [GW622475] | 66%
Nc1nccc(-c2ccc3c(N)n[nH]c3c2)n1 [GSK1034945] | 6%
Cc1ccc(C(=O)Nc2ccc(Oc3ccc4nc(NC(=O)C5CC5)cn4c3)c(F)c2)c(=O)n1-c1ccccc1 | 100%
Cn1ccc2ncnc(Oc3ccc(NC(=O)Nc4cncc(C(F)(F)F)c4)c(Cl)c3)c21 | 99.9%
NC(=O)Nc1sc(-c2ccc(F)cc2)cc1C(N)=O [GW789449] | 65%
Cn1ccc2ncnc(Oc3ccc(NC(=O)Nc4cc(C(C)(C)C)on4)c(Cl)c3)c21 | 100%
COC(=O)c1cccc(NC(=O)NC2CCN(c3ccnc(Nc4cc(OC)c(OC)c(OC)c4)n3)C2)c1 (stereo not drawn) [GSK1379767] | 77%
O=C(Nc1ccccc1)c1cccc(Oc2ccc3nccn3n2)c1 | 98.4%
